In all, about 39,000 sequences were measured (“fluorescence intensity (a.u.)”: median about 4,300, highest 2% from about 39,000 on). The sample holds the highest values, similar sequences and a random draw of the others, so the mix is not that of the screen.
The sequences below were run against T1, OsSMF1 (Oryza sativa, UniProt Q6ZLB0 1-436) (assay: protein-binding microarray (RPBM); PBS, 2% BSA, 51.3 ng/ul salmon testes DNA, 50 uM zinc acetate, 200 nM TF, 25 C, 1 h; high values mean tight binding). Conditions: protein: recombinant; tags: N-terminal polyhistidine and DsRed monomer fusion (pET32a); chain copies: 2; label: CyDye5-dUTP incorporated in the synthesized complementary strand; 3' TTTTT single-stranded linker to array surface; dsDNA, one strand shown.
T1 sequence: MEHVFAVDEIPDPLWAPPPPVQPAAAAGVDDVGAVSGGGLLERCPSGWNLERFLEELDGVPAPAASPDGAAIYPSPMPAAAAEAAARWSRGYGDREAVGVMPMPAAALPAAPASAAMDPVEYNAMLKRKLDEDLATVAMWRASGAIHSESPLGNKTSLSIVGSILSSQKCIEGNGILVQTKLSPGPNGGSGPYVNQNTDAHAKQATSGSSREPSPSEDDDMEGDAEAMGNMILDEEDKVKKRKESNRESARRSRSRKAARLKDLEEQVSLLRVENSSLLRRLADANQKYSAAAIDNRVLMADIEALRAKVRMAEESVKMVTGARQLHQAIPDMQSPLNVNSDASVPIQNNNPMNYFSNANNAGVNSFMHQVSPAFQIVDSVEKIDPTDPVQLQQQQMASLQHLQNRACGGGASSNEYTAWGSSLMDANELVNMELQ
Method in brief: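 Per-feature fluorescence intensity (arbitrary units), read on an Axon 4000B scanner, is the binding signal. Transcription factors carrying an N-terminal polyhistidine tag and DsRed fusion were expressed in E. coli BL21-CodonPlus and purified on Ni–NTA. A custom Agilent array, made double-stranded by primer extension with Cy5-dUTP and blocked with 2% BSA, was incubated with 200 nM protein in PBS, 2% BSA, salmon testes DNA and 50 µM zinc acetate at 25 °C for 1 h and then washed.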
“TAGTAGATAGCTTTGCTCTCTCTCTTCATTTAATATATTCCGGAGTCACCTAGTGCAG” was tested, and the binding signal was 4540 fluorescence intensity (a.u.). For “TTCCATCCAGAGTGCGTCACGAACGCGCCAGTCGCCCGGTCGGAGTCACCTAGTGCAG”, the binding signal was 3990 fluorescence intensity (a.u.). In the case of “TCCATTAAGCCTCCGTTTAGTAAAGATAAAGATTGGTCAACGGAGTCACCTAGTGCAG”, the binding signal is reported as 44200 fluorescence intensity (a.u.). In the case of “ATCAAAATGGCAACAAAAGGGAGTCCAAAGTGAAAATTTTCGGAGTCACCTAGTGCAG”, the binding signal is reported as 36100 fluorescence intensity (a.u.). With “CTGAAATGACCAGAATGCCCCTCCGTCCTACCCCACAATCCGGAGTCACCTAGTGCAG” the binding signal was 19900 fluorescence intensity (a.u.). For “GAATAGCTGCTTGTTAACTAGGGATTAGAGGTGGGGTTTTCGGAGTCACCTAGTGCAG”, the binding signal was 17400 fluorescence intensity (a.u.). For “CGCGCCATCGGCACGCTGGGCCAACACGGCACGGTGGACCCGGAGTCACCTAGTGCAG”, the binding signal was 3820 fluorescence intensity (a.u.). With “TTTATCTAATTAAAATATATTTATAGCTGACTAATAGTCTCGGAGTCACCTAGTGCAG” the binding signal was 3480 fluorescence intensity (a.u.). For “TATTTTGGAGCGGACGAAGTAATAATATAGTACACGTCGGCGGAGTCACCTAGTGCAG”, the binding signal was 5310 fluorescence intensity (a.u.). With “TCCCCGTCTTTTCCTTCCGCCTCACCAACCTCGTCTCGTCCGGAGTCACCTAGTGCAG” the binding signal was 3330 fluorescence intensity (a.u.). For “CTCCGTGAGCCCTTCCTCCTCCGCTCCTCTCCTTTCCGCCCGGAGTCACCTAGTGCAG”, the binding signal was 15600 fluorescence intensity (a.u.). With “TCCCTTGGCAGTATAGGTGGGTGGTTTTGCTTACGTGGCACGGAGTCACCTAGTGCAG” the binding signal was 40000 fluorescence intensity (a.u.). In the case of “AACCAGTCGCCGCTCGCCACGTGGCACCCTCCACCTCCCTCGGAGTCACCTAGTGCAG”, the binding signal is reported as 50500 fluorescence intensity (a.u.). In the case of “GGAGGAGGAGGAGGAGGGAGATGGTGGCGAGCTGACTTGGCGGAGTCACCTAGTGCAG”, the binding signal is reported as 4090 fluorescence intensity (a.u.). For “ATACCTGATCCTACTTGTCATACACATATTTATCTTATAGCGGAGTCACCTAGTGCAG”, the binding signal was 3620 fluorescence intensity (a.u.). With “GCAGAGGAACCTTGGTAGTAGTATTTGGTTTCTCAGAAGTCGGAGTCACCTAGTGCAG” the binding signal was 52600 fluorescence intensity (a.u.). For “ATCACTTCATTATCACATGACAGACCAACATATAATGATGCGGAGTCACCTAGTGCAG”, the binding signal was 44500 fluorescence intensity (a.u.). With “AGCTTCATCTGCAATCCTCCGCTGATCTCTCCCTGTCCGGCGGAGTCACCTAGTGCAG” the binding signal was 3940 fluorescence intensity (a.u.). For “GGGCCTCCCCTCCTCCCTTCGCTGGCGAGAGGACGGAGACCGGAGTCACCTAGTGCAG”, the binding signal was 3400 fluorescence intensity (a.u.). With “TTCAGCCTGTCATCGTCAATTCGTCATCAGTTCATCGCTCCGGAGTCACCTAGTGCAG” the binding signal was 5390 fluorescence intensity (a.u.). With “TTCTGTAACATAGGCTAACGTCAACGTGGCATTCATTTTGCGGAGTCACCTAGTGCAG” the binding signal was 13200 fluorescence intensity (a.u.). With “GGGCCAATCTAGTTGTCAACTTCTACTACTGCTAGGAGGACGGAGTCACCTAGTGCAG” the binding signal was 3410 fluorescence intensity (a.u.). For “GACATGTAGGACCCACGTGAGTCAATGACACGTGGGTCAGCGGAGTCACCTAGTGCAG”, the binding signal was 23800 fluorescence intensity (a.u.). For “TTTGTACTCATTTTATTACAACATGAACAAACCCTTCTTTCGGAGTCACCTAGTGCAG”, the binding signal was 3500 fluorescence intensity (a.u.). In the case of “GCACCTTGAATGAATTATCTAGCAAAGCCAGCGTAGACGTCGGAGTCACCTAGTGCAG”, the binding signal is reported as 30200 fluorescence intensity (a.u.). In the case of “TTTTATCACATCGTTTTAATTTCAACCAAACTTTCAATTTCGGAGTCACCTAGTGCAG”, the binding signal is reported as 32600 fluorescence intensity (a.u.). “AAATGGGGCCTAGAGTTCCAACCAATTGCAGCAAGAGCAGCGGAGTCACCTAGTGCAG” was tested, and the binding signal was 3230 fluorescence intensity (a.u.). In the case of “GCGGAAAGGGAAAGGCCCGACGAATGGGAGGAATCATATACGGAGTCACCTAGTGCAG”, the binding signal is reported as 40300 fluorescence intensity (a.u.). In the case of “GAAGTGGTTCTGCACTGTGATTTGAAGCCTAGCAACGTGCCGGAGTCACCTAGTGCAG”, the binding signal is reported as 35800 fluorescence intensity (a.u.). In the case of “TCACATGATGTCTTGGATGTTGTGTAGAAATTCTCTTTCCCGGAGTCACCTAGTGCAG”, the binding signal is reported as 3560 fluorescence intensity (a.u.). “TGAGAATACCAGATGACAAAAGGTGACAGTAGTTAGGAACCGGAGTCACCTAGTGCAG” was tested, and the binding signal was 4190 fluorescence intensity (a.u.). “CCACCACGCTTTCCCCGCGCGATGACTCCGCCGCCGCGCCCGGAGTCACCTAGTGCAG” was tested, and the binding signal was 5400 fluorescence intensity (a.u.). “ACACTCTCGATGTATAGATTCACCCACGAGATGATGTGGCCGGAGTCACCTAGTGCAG” was tested, and the binding signal was 6570 fluorescence intensity (a.u.). For “GCTTGCCGACGCCGACGCCGCCGCCGCCACCGCCGTGGCGCGGAGTCACCTAGTGCAG”, the binding signal was 4150 fluorescence intensity (a.u.). In the case of “TGAAACGGAGGGAGTATTATTAATATCTTAAGATGGACGACGGAGTCACCTAGTGCAG”, the binding signal is reported as 6690 fluorescence intensity (a.u.). For “TCGCTCGCTCGCCTGCCAAATCTGCATTGGTGCTAGGAGGCGGAGTCACCTAGTGCAG”, the binding signal was 3730 fluorescence intensity (a.u.). For “CGCCTCTGCGGTCTCCTTCGTCACCCGCGCGTCAACCAACCGGAGTCACCTAGTGCAG”, the binding signal was 4290 fluorescence intensity (a.u.). With “CGTCGACCACCACCACGCTCTTGCCCCTGATGACGCCGTGCGGAGTCACCTAGTGCAG” the binding signal was 6870 fluorescence intensity (a.u.). “TTAGTGCATGCTGCTAACTAAATACACGTAGCTTGTTGATCGGAGTCACCTAGTGCAG” was tested, and the binding signal was 3310 fluorescence intensity (a.u.). With “TGTTAGAAAGTCTTATAATATAAAACGGAGGAAATATTTACGGAGTCACCTAGTGCAG” the binding signal was 6480 fluorescence intensity (a.u.). “GCGCGCGCGGCGTTCGGGAGGAAGCGGAAGAGCGCGCCGGCGGAGTCACCTAGTGCAG” was tested, and the binding signal was 47000 fluorescence intensity (a.u.). In the case of “AATAAATAGGCCTGACGTGAGGCCCACTCGCCACGTCAGCCGGAGTCACCTAGTGCAG”, the binding signal is reported as 44900 fluorescence intensity (a.u.).
